# Only some compounds are listed: those with a hit (about 4.6% of all), similar ones and a draw of the others.
# D1 antag – antagonists of human D1 dopamine receptor; activity change, negative = inhibition, % at 10 µM; P21728; hit rate 3.2% among 360,000; HEK293 TREx D1 cells, calcium flux, dopamine EC80; active compounds read low; in the data active means activity change below about -30%; further: on the % scale 0 is the no-effect control and ±100 the full control effect
# Target sequence (P21728 whole entry, looked up): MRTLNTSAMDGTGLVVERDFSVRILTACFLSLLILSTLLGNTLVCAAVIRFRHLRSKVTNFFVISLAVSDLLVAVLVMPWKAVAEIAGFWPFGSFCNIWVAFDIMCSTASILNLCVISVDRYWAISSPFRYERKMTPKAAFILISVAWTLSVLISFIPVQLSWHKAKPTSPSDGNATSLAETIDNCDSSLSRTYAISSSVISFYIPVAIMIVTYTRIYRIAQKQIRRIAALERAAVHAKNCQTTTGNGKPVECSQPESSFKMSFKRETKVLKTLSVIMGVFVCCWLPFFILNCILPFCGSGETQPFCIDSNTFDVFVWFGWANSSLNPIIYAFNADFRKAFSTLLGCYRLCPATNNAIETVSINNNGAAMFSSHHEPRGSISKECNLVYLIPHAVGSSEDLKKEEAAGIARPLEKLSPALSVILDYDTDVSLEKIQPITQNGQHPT
#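 HEK293 T-REx cells expressing inducible, force-coupled D1 receptor; no-wash Ca dye, 30–90 min RT. Cmpd → 180 s read at 1 Hz → EC80 DA → 180 s read.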
# TRHR PAM – TRH receptor (human) allosteric enhancement. TRHR cells, fluo-8 calcium fluorescence, EC20 TRH enhancement. AID 493056. enhancement, % at 2 µM. hit rate 0.66% among 360,000; in the data active means enhancement above about 30%; further: 0% is about no effect
#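 TRHR-expressing cells loaded with fluo-8 calcium dye were read kinetically (ex 480/em 530) during compound addition, then stimulated with an EC20 of TRH (10 nM final). Enhancement of the Gq-mediated intracellular calcium response was scored.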
# D1 potentiator – human D1 dopamine receptor positive modulation; P21728; HEK293 TREx D1 cells, calcium flux, dopamine EC20 potentiation; potentiation, % at 10 µM; hit rate 0.036% among 360,000; AID 504651; in the data active means potentiation above about 30%; further: 0% is about no effect
# D1 ag – activates the human D1 dopamine receptor | P21728 | HEK293 T-REx D1 cells, calcium flux, agonist mode | activation, % at 2 µM | hit rate 1% among 360,000 | AID 504660; further: 0% is about no effect
#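 Tetracycline-induced HEK293 TREx D1 cells, force-coupled to calcium signalling, were dye-loaded with a no-wash calcium kit. Compound was pin-added after a 10 s baseline. Fluorescence was read kinetically at 1 cycle/s for 180 s, with calcium rises flagged as agonism.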
# TRHR agonist – TRH receptor (human) agonism | P34981 | TRHR cells, calcium flux fluo-8, FDSS agonist mode | activation, % at 2 µM | hit rate 0.18% among 360,000; further: 0% is about no effect
#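 Agonist-mode FDSS calcium read (Ex 480/Em 530, 1 s cycles) in 1536-well TRHR cells with fluo-8 dye, after 10-cycle baseline and 23 nL compound addition; TRH at EC20 (10 nM final) added afterwards for the enhancer phase.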
# An asterisk follows results filed as active; . = no result given; ! = not active in a repeat. Unless noted, no stated cut-off is given here; in the data, active means activation above about 30%; inactive means the rest.
SMILES,D1 antag,TRHR PAM,D1 potentiator,D1 ag,TRHR agonist
CCOc1ccc(Br)cc1CNCCSc1nnnn1-c1ccccc1,-37.9*,-13.8,0.7,105.8*,7.3
O=C(NCCCn1ccnc1)c1cccc(S(=O)(=O)Nc2ccc(Br)cc2)c1,7.5,35.8*,5.0,51.2*,-0.3
CNCC[C@@H](Oc1ccc(C(F)(F)F)cc1)c1ccccc1,.,3.0,.,45.6*,5.9
CCOc1ccccc1CNCCN1CCOCC1,5.8,0.1,-3.4,2.2,0.8
Cc1cccc(C(=O)NNC(=O)c2c(O)c3ccccc3n(C)c2=O)c1,2.3,37.4*,0.2,17.3,-1.0
Cc1ccc(NC(=O)CCCc2nnc3n(C)c(=O)c4sccc4n23)cc1F,-3.1,-6.2,-0.3,3.2,-0.5
COc1ccc(OCCNc2cc(N3CCCCC3)ccc2[N+](=O)[O-])cc1,-7.1,1.4,5.7,6.2,-0.2
O=C(C1COc2ccccc2O1)N1CCN(S(=O)(=O)c2cc(F)ccc2F)CC1 (stereo not given),-15.9,-2.5,1.6,1.4,0.2
NNC(=O)CCC(=O)Nc1ccccc1,-32.8*,-7.9,-7.0,0.8,-0.6
NC(=O)c1ccc(NC(=O)CNCc2ccccc2Cl)cc1,-4.5,-3.5,-7.5,5.3,0.0
O=C(OCc1csc(-c2ccccc2)n1)C1=NN(c2ccccc2)C(=O)CC1,-35.9*,-0.3,-10.3,0.1,-0.2
C=CCNCCCCOc1ccc(OCc2ccccc2)cc1,-6.3,-0.8,-5.5,45.2*,0.9
Cc1noc(Cn2c(=O)c3cc4c(cc3n(CC(=O)Nc3ccc(C(C)C)cc3)c2=O)OCO4)n1,2.6,-6.2,-2.2,3.8,0.8
Cc1ccc(NC(=O)Cn2nc(C)c([N+](=O)[O-])c2C)cc1Cl,-0.1,-0.4,-13.4,16.9,0.8
Cc1ccccc1-c1nc(CN2CCC(C(=O)NCc3ccc(F)cc3)CC2)c(C)o1,-8.6,43.8*,-3.2,41.0*,0.5
CCN(CC)S(=O)(=O)c1cc(NC(=O)c2ccc(Br)s2)ccc1C,-32.7*,-23.2,-3.1,27.4,2.4
COc1ccc(NC(=O)c2cc3c(=O)n(Cc4ccco4)ccc3nc2C)c(OC)c1,-23.1,1.0,-4.3,-0.4,0.0
O=C(Nc1ccc(Cc2ccncc2)cc1)c1ccc(Cl)c([N+](=O)[O-])c1,-33.7*,1.3,-6.4,8.1,-0.1
N=c1c2c3c(sc2ncn1Cc1ccco1)CCCCC3,-35.0*,5.8,-5.8,14.2,-1.4
Cc1ccccc1NCC(=O)N/N=C/c1ccc([N+](=O)[O-])cc1,-43.2*,16.6,-0.2,3.5,-0.5
Cc1cccc2sc(N(Cc3cccnc3)C(=O)Cc3ccccc3)nc12,.,-0.7,0.1,10.0,0.6
CC1=NN(c2ccc(Cl)cc2)C(=O)C1,17.6,-2.0,2.7,5.9,0.8
CCOC(=O)Cn1c(CN2CCN(c3ccc(OC)cc3)CC2)nc2c1c(=O)[nH]c(=O)n2C,3.9,1.9,-3.9,-1.8,-0.2
Nc1ccn(CC(=O)NCc2ccccc2)c(=O)n1,4.3,2.9,2.4,0.6,0.5
COC(=O)c1ccccc1NC(=O)CN1C(=O)COc2ccc(Cl)cc21,-2.7,-1.8,-5.8,-1.3,-0.1
SMILES,D1 antag,TRHR PAM,D1 potentiator,D1 ag,TRHR agonist
CNCCC1Sc2ccccc2Oc2ccccc21 (stereo not given),10.5,12.1,-7.5,81.5*,0.8
Cn1nnnc1SCCNCc1ccc(OCc2ccccc2Cl)cc1,-5.3,4.6,-0.9,97.7*,-1.8
Cc1cccc(NC(=O)C2CCN(S(=O)(=O)c3ccc4c(c3)CCCN4C(=O)C3CCC3)CC2)c1,13.3,-8.3,-5.8,1.6,-0.8
COc1cc(C(=O)OCc2cc(=O)n3nc(C(C)C)sc3n2)cc(OC)c1OC,19.5,7.1,-4.8,1.1,0.5
Cc1cc(C)nc(Nc2n[nH]c(COc3ccc(Cl)cc3)n2)n1,20.3,-3.0,-1.8,34.2*,2.4
CN(C)c1ccc2nc3c(=O)[nH]c(=O)nc-3n(CC(O)C(O)C(O)CO)c2c1 (stereo not given),2.6,3.5,-1.6,46.2*,11.5
Cc1ccc(Cn2cc(CCC(=O)NC3CCC(C)CC3)c3ccccc32)cc1 (stereo not given),2.6,1.3,-1.2,5.7,0.3
COc1cc(C(C)=O)ccc1OCC(O)CN1CCN(c2ccc(C)cc2C)CC1 (stereo not given),-38.7*,3.6,-1.2,3.1,0.1
CCCC(=O)Nc1cccc(OCc2cc(=O)n3cccc(C)c3n2)c1,-4.6,6.0,-2.5,2.3,-0.3
CCCC(=O)N1CCN(Cc2ccc3c(c2)OCO3)CC1,11.2,-1.7,5.7,2.2,0.0
COc1ccc(Br)cc1CNC(=O)Cn1nc(C)n2c(cc3cc(F)ccc32)c1=O,1.6,3.3,-4.2,0.3,-0.2
Cc1ccc(NS(=O)(=O)c2ccc(C(=O)N3CCCC(C(F)(F)F)C3)cc2)cc1 (stereo not given),-61.7*,-3.3,4.0,69.8*,15.7
COc1ccc(C(CCNCc2ccc(N(C)C)cc2)c2ccccc2OC)cc1 (stereo not given),11.4,1.9,-9.6,5.6,0.4
CCc1ccc(-n2nc(CO)c(C(=O)NCc3ccccc3OC)n2)cc1,3.8,3.1,1.1,1.9,-1.1
O=C(Nc1ccon1)c1cc(-c2ccccc2)nc2ccccc12,-32.2*,-5.7,-7.0,0.0,1.0
CCOC(=O)c1c(C)[nH]c(C(=O)CN2C(=O)NC(C)(c3ccc(C)cc3)C2=O)c1C (stereo not given),0.9,12.0,0.5,53.9*,4.4
CC(Sc1nnnn1C)C(=O)Nc1ccccc1 (stereo not given),-11.0,-1.0,-0.1,1.7,-0.2
CCOC(=O)c1c(C)[nH]c(CCC(=O)NCCCN2CCN(c3ccc(F)cc3)CC2)c1C,-37.4*,-4.1,-5.8,-0.2,0.3
COc1cccc(CNC(=O)c2cc3c(s2)-c2ccccc2OC3)c1,-10.7,0.7,-6.2,2.4,0.3
O=C(CN1C(=O)C2C3C=CC(C3)C2C1=O)OCC(=O)c1ccc(Br)cc1 (stereo not given),-43.3*,-8.8,-1.6,13.5,0.0
CCCCOc1cccc(C(=O)N(Cc2ccc(N(C)C)cc2)C2CCS(=O)(=O)C2)c1 (stereo not given),16.9,-4.3,1.4,1.2,-0.1
CC(=O)Nc1ccc2[nH]c3ccccc3c2c1,5.2,-2.1,1.1,-1.6,0.0
CCC1=Nc2cc(C(=O)NC3CCCC3)ccc2Sc2ccc(Cl)cc21,-33.8*,13.8,-4.7,5.3,0.5
CC(=O)Nc1ccccc1-c1nc2ccccc2n(C(C)C(=O)Nc2cc(Cl)ccc2C)c1=O (stereo not given),-5.2,-2.7,-1.4,5.5,1.4
CCOc1cc(/C=N/Nc2nnc(C)n2N)ccc1OC(C)=O,-32.7*,5.0,-1.9,-0.3,-1.3

# Bioassay records as filed in PubChem.
